Consider ten sequences from doi:10.1101/2024.03.05.583629.

The target of this test is pT7_6His-AlfaTag-ZIF268 (human, UniProt P18146 335-423). Nature of the test: PADIT-seq. Conditions: dsDNA, one strand shown.

Take “CTCGAGGATATCAAGATCTGGCCTCGGCGCGTGGAGGGGAACCTCTAGCTAGCCGACTCACTATAGGGATAATCGCCCTGAGCAAAGACC”: the binding signal was 0.222 ± 0.116 log2FC.

“CTCGAGGATATCAAGATCTGGCCTCGGCGCGCTGGCGGGAACCTCTAGCTAGCCGACTCACTATAGGGATAATCGCCCTGAGCAAAGACC”: the binding signal was 0.0489 ± 0.154 log2FC.

Take “CTCGAGGATATCAAGATCTGGCCTCGGCCGCCCACCCGGAACCTCTAGCTAGCCGACTCACTATAGGGATAATCGCCCTGAGCAAAGACC”: the binding signal stood at 0.112 ± 0.113 log2FC.

On to “CTCGAGGATATCAAGATCTGGCCTCGGCGCGTGGGCGGGAACCTCTAGCTAGCCGACTCACTATAGGGATAATCGCCCTGAGCAAAGACC”, for which the binding signal was found to be 4.32 ± 0.0557 log2FC.

Regarding “CTCGAGGATATCAAGATCTGGCCTCGGCGCGTGGCTCGGAACCTCTAGCTAGCCGACTCACTATAGGGATAATCGCCCTGAGCAAAGACC”, the binding signal came out at 0.122 ± 0.1 log2FC.

Sequence “CTCGAGGATATCAAGATCTGGCCTCGGCGCGCCCGCGGGAACCTCTAGCTAGCCGACTCACTATAGGGATAATCGCCCTGAGCAAAGACC” came in with a binding signal of 0.783 ± 0.131 log2FC.

In turn, “CTCGAGGATATCAAGATCTGGCCTCGGCCAGTGGGCGGGAACCTCTAGCTAGCCGACTCACTATAGGGATAATCGCCCTGAGCAAAGACC” showed a binding signal of 1.87 ± 0.0948 log2FC.

For the sequence “CTCGAGGATATCAAGATCTGGCCTCGGCGCGTGGTTTGGAACCTCTAGCTAGCCGACTCACTATAGGGATAATCGCCCTGAGCAAAGACC”, the binding signal came to 0.236 ± 0.101 log2FC.

Consider “CTCGAGGATATCAAGATCTGGCCTCGGCGCGTGGGGGGGAACCTCTAGCTAGCCGACTCACTATAGGGATAATCGCCCTGAGCAAAGACC”, for which the binding signal was 1.28 ± 0.104 log2FC.

The sequence “CTCGAGGATATCAAGATCTGGCCTCGGCGCGTGGCGGGGAACCTCTAGCTAGCCGACTCACTATAGGGATAATCGCCCTGAGCAAAGACC” showed a binding signal of 0.049 ± 0.11 log2FC.
